Data published in ChEMBL document CHEMBL3988442, “University of Dundee, Small-Polar-MMV Screening Library” (2021).
Several values for one entry are separate records, joined by “and”; a condition that tells them apart may be missing. Identical values can stand only once. In all, about 38,000 compounds went through this assay and about 1,200 (3.2%) showed an effect of 50% or more. The median lay at about -58%. The full list was thinned out, with strong results kept by preference.

Tested on: Plasmodium falciparum
Test: Calibr Malaria Delayed Death Assay SOP
Format: functional, organism-based
Set-up: scale not given: in the data most compounds retested in dose-response had high values
Conditions: concentration 4.99e-06 (unit not given; other assays of the set use mol/L)

SMILES	Percent Effect [%]	Percent Effect (4.99 µM)
CCc1c(C)sc2nc3n(CC(N)=O)nc(SC)n3c(=O)c12	-38.8	
CC(=O)N1CCC2(CCN(C(=O)c3ccc(F)c(C(F)(F)F)c3)CC2)C1	-64.74	
CN(C)[C@@H]1CCN(c2ncccn2)[C@H]1Cc1ccccc1	77.2	
Cn1nc2c(cc1=O)CN(c1nc3ccccc3s1)CC2	-163.5	
Cc1noc(C)c1CN1CCCCC1CCc1ccc(O)cc1 (configuration not stated)	50.08	
COC1COC2(CCN(C(=O)c3ccc4ccccc4c3)CC2)C1 (configuration not stated)	-205.6	
CC(C)(CN1CCC2(CCOCC2)CC1)N1CCOCC1	-173.8	
Cc1cccc2[nH]c(-c3cn(C4CCNCC4)nn3)nc12	72.76	
CCc1noc(C)c1C(=O)N1CCC2(CCCN(CC(C)(C)C)C2=O)C1 (configuration not stated)		-34.55% and -37.04%
O=C(NCCc1nccs1)C(c1ccccc1)n1cnnn1 (configuration not stated)	-126.4	
CC(C)Oc1ccccc1-c1cc(CN)ccc1F	60.74	
CC(C)N(CCNC(=O)c1ccc(S(=O)(=O)NC2CC2)cc1)C(C)C	3.108	
COCCNC(=O)C1CN(C(N)=O)Cc2ccnn2C1 (configuration not stated)	-83.21	
Cc1ccc(N2CCC(C(=O)NC3CCc4nccn4C3)CC2)nc1 (configuration not stated)	-14.8	
O=C(NCCN1CCC(c2cccs2)CC1)c1ccccc1C(F)(F)F	31.51	
FC(F)(F)c1cccc(OC2CCN(Cc3c[nH]cn3)CC2)c1	48.24	
O=C(Cn1ccc2ccccc21)NC[C@@H]1CCCN2CCCC[C@H]12	-17.29	
Cc1cccc(CCC(=O)Nc2ccnn2C2CCS(=O)(=O)C2)c1 (configuration not stated)	-75.57	
CCN(CC)C(=O)C1CCCN(CC(=O)Nc2c(C)nn(CC)c2C)C1 (configuration not stated)	-43.93	
COc1cccc(CN2CC(=O)N(c3ccccc3C)CC2C)c1OC (configuration not stated)	52.42	
O=C1CC(c2ccc(O)cc2)c2sc(C(=O)O)c(-c3ccccc3)c2N1 (configuration not stated)	-164.8	
O=C(NCCc1cccc(F)c1)c1nc2c(s1)CCCN2C(=O)C1CC1	-105	
O=C(CC(SC1CCCCC1)C(=O)O)c1ccc(Br)cc1 (configuration not stated)	-115.9	
COc1ccc2c(c1)C(NCCc1ccccn1)CCCO2 (configuration not stated)	57.17	
Cn1cc(CN2CCc3ccc(=O)n(Cc4ccncc4)c3CC2)cn1.O=C(O)C(F)(F)F.O=C(O)C(F)(F)F	-100.7	

SMILES	Percent Effect [%]	Percent Effect (4.99 µM)
N#Cc1ccc(NCc2cccc(OCC3CCCO3)c2)nc1 (configuration not stated)	-77.93	
CCN(c1ccc(C(=O)NCc2cc[nH]n2)cc1)C(C)C	57.8	
CN1C(Cn2cccn2)C[C@@H]2CN(Cc3ccccn3)CC[C@@H]21.O=C(O)C(F)(F)F.O=C(O)C(F)(F)F.O=C(O)C(F)(F)F.O=C(O)C(F)(F)F (some centres not stated)	41.52	
CC1CN(CC2CCCCC2)CCN1c1ccc2nncn2n1 (configuration not stated)	13.91	
Cc1ccc(N2CCC(N3C[C@@H](CN(C)C)[C@@H](CO)C3)CC2)cc1	0.06165	
COc1cccc(CNCc2ccccc2Cl)c1O	76.29	
CC(C)Nc1ncnc2c1CCN(Cc1nccn1C)CC2.O=C(O)C(F)(F)F.O=C(O)C(F)(F)F	-41.64	
CC(C)Oc1cc(N2C[C@H](C3CC3)[C@@H](N)C2)nc(N)n1	-219.2	
CCn1c(C)nnc1Sc1nn2cc(C)nc2s1	-124.9	
CCS(=O)(=O)N1CCC2(CN(C(=O)c3cn(C)cn3)C2)C1	-95.83	
Cc1cc(CS(=O)(=O)NC2CCCCC2)on1	-56.68	
CCN1CCc2nc(N3CCOCC3)nc(NC(C)C)c2C1	12.6	
CCC(=O)N1CCC2(CC1)CC(CC(=O)NC1CC1)c1ccccc1O2 (configuration not stated)	-119.5	
COC1CCN(C(=O)Cn2ncc(N3CCCCC3)cc2=O)C1 (configuration not stated)	-24.14	
CCN(CC)CC1CN(CCc2ccccc2)Cc2nccn2C1.O=C(O)C(F)(F)F.O=C(O)C(F)(F)F (configuration not stated)	57.03	
COc1cccnc1-c1ccc(F)c2c1OC(CN)C2 (configuration not stated)	57.41	
Cc1nc(CC(=O)N2CCCC(n3ccnc3C(C)C)C2)cs1 (configuration not stated)	-131	
c1cc(-c2ccc3c(c2)C2(CCNCC2)CC3)ccn1	-27.62	
CC(O)CN1CCC(CNCc2ccc(S(C)(=O)=O)cc2)CC1 (configuration not stated)	-36.2	
COc1cccc(N2CCN(Cc3ccc4ccn(C)c4c3)CC2=O)c1	-24.12	
Fc1ccc(CNC2CCN(CCc3ccncc3)CC2)cc1F	89.24	
CCNC(=O)Cc1ccc(-c2cccc3c2CCNC3)cc1	-6.885	
CC1CN(C)CCN1C(=O)c1ccn(-c2ccc(F)cc2)n1 (configuration not stated)	-53.04	
COCCN1CC[C@@H]2CN(Cc3cccnc3OC)C[C@@H]2C1.O=C(O)C(F)(F)F.O=C(O)C(F)(F)F	-74.35	
NCC1Cc2cc(-c3nccc(N4CCC(O)CC4)n3)cc(F)c2O1 (configuration not stated)	83	

SMILES	Percent Effect [%]	Percent Effect (4.99 µM)
CCc1ccc2nc(NCC(O)CO)cc(C)c2c1 (configuration not stated)	-100	
CC(C)n1cnnc1CN(C)C(=O)Cn1ccc2ccccc2c1=O	-90.48	
CCc1cnc2c(c1NCc1ccc(OC)cc1)c(=O)n(C)c(=O)n2C	-5.547	
c1ccc(CCCn2ccnc2-c2cn(C3CCNCC3)nn2)nc1		-23.72% and -17.15%
O=C1CCCCCN1Cc1cccc(OC(F)F)c1	-103.2	
CCc1cnc(C)nc1NCCN1CCOCC1	-14.69	
O=S(=O)(NC1=NCN(CCc2cccs2)CN1)c1ccc(Br)cc1	-31.17	
CCSc1cc(C(=O)NC2CCN(C(=O)c3ccncc3)CC2)ccn1	-119	
O=C(NCC1CC1)c1cc2c(s1)CCN2c1ncccn1	-131.9	
CC(C)N1CCCCC1CCn1cnc2cc(C(F)(F)F)ccc2c1=O (configuration not stated)	-97.47	
Clc1ccc(N2CCC(C3CCN(Cc4cccnc4)CC3)C2)nc1 (configuration not stated)	9.118	
CC(OCC1CC1)C(=O)NCCC(=O)Nc1ccccn1 (configuration not stated)	-13.51	
COc1ncccc1C(=O)N1CC[C@H]2C[C@H](c3noc(C)n3)O[C@@H]2C1	-68.36	
Cc1ccccc1N1CCN(CCS(=O)(=O)c2ccc(Br)cc2)CC1	-132.7	
CC(C)(C(=O)NCC(N)=O)c1ccccc1F	-66.81	
O=C(NCCC1CCN(CC(F)(F)F)CC1)C1CCCO1 (configuration not stated)	-133.7	
CC(C)(C)n1cc(C2=CCN(CCc3ccccn3)CC2)cn1	43.76	
CC(C)OCCCNC(=O)NCc1cccc(-n2ccnc2)c1	-80.58	
COc1cccc(CSc2nnc(C)n2CC(N)=O)c1	-57.97	
O=C(COc1ccccc1NCc1ccc(F)cc1)N1CCOCC1	-94.22	
CCCNC(=O)CCC(=O)n1nc(C)c2ccccc21	-0.03666	
CCc1[nH]c2c(CNc3nc(C)cc(NC)n3)cc(C)cc2c1C	88.9	
CC(=O)N1[C@H](Cn2cncn2)C[C@@H]2CN(Cc3nccs3)CC[C@@H]21	-179.2	
COc1ccc(C(C)NCc2ccc(OC)c(OC)c2OC)cc1F.Cl (configuration not stated)	34.25	
Cc1c[nH]c(CN2CCCCC2CCn2ccnc2C)c(C)c1=O (configuration not stated)	-167.9	

SMILES	Percent Effect [%]	Percent Effect (4.99 µM)
Cc1[nH]c2c(F)cccc2c1CC(=O)NC1CCCCNC1=O (configuration not stated)	-28.67	
Cc1nc(C)c(CC(=O)N2C[C@H]3CC[C@@H]2CN(c2cnccn2)C3)s1	-79.94	
COc1cccc(CNCCNS(=O)(=O)Cc2ccccc2)c1	54.45	
CC(=O)NCCCNCc1ccc(Cl)c2cccnc12	-40.58	
CN1C(Cn2cccn2)C[C@@H]2CN(C(=O)c3cccc(C#N)c3)CC[C@@H]21.O=C(O)C(F)(F)F.O=C(O)C(F)(F)F (some centres not stated)	-96.07	
Cc1cc(C)n(C2CN(CC(O)COc3ccc(F)cc3)C2)n1 (configuration not stated)	-22.32	
Cc1nc(C)n(CC2CCCN(Cc3nc(-c4ccco4)no3)C2)n1 (configuration not stated)	-26.23	
O=C(CNc1cc(-n2cnnn2)ccc1F)Nc1cc(F)ccc1F	1.352	
O=C(O)C(F)(F)F.O=C(c1ccccn1)N1CCC2(CC1)COC(COCC1CCCC1)C2 (configuration not stated)	-17.9	
CCC(NCc1ccccc1C)c1ccccc1OCC(=O)NC (configuration not stated)	78.75	
CC(CN1CC[C@@H]2CCCC[C@@H]2C1)n1cnc2ccccc21 (some centres not stated)	-12.48	
O=S(=O)(NCCCN1CC=CC1)c1cncc(Cl)c1	-214.3	
CCOc1ccc2nc(CN3CCOC(CN)C3)ccc2c1 (configuration not stated)	-11.41	
Cc1ccc(S(=O)(=O)N2CCC(O)(CN(C)C)C2)cc1 (configuration not stated)	49.75	
CC(C)c1nccn1C1CCCN(C(=O)c2nccnc2N)C1 (configuration not stated)	-27.69	
CN(C)CCN1CC2(CCCN(c3ncc(Cl)cc3F)C2)CCC1=O (configuration not stated)	82.66	
Cc1ccnc(N2CCN(C[C@]3(O)CCCN4CCCC[C@@H]43)CC2)c1	7.79	
CCc1cc(CNC(=O)N(C2CC2)C(C)c2ccco2)on1 (configuration not stated)	-36.38	
Cc1ccc(CN2CC[C@H]3CO[C@H](CN4CCCC4)[C@H]3C2)o1.O=C(O)C(F)(F)F.O=C(O)C(F)(F)F	27.44	
CCC[C@@H]1CN(C(=O)c2cc3ccccc3cc2O)C[C@H]1N(C)C	51.44	
CC(C)CCn1cc(C(=O)NC2CCS(=O)(=O)C2)c2ccccc2c1=O (configuration not stated)	-89.43	
CC[C@H]1CN2CC[C@H]1C[C@@H]2CNC(=O)Nc1ccccc1	-66.09	
